Most compounds without a hit are left out; they make up all but 1.4% or so of the library.
MsrA inh: inhibitors of bovine MsrA; purified bovine MsrA, absorbance read-out; inhibition, % at 15.5 µM; 0.75% of 360,000 active;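 also: 0% = vehicle wells with enzyme and 100% = reference inhibitor wells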
p-CIP stab down: p/CIP protein destabilization; AID 1984; decrease of EGFP signal, % at 10 µM; Q05BA5; 0.01% of 290,000 active; F442A p/CIP-EGFP cells, EGFP fluorescence, 16 h;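 active = EGFP signal decrease of at least 30% at 10 µM or well 3 SD below plate mean, unless failing retest; inactive = the rest, including hits failing retest or dose response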
14-3-3 Bad inh: disrupts binding of bovine 14-3-3 zeta to phospho-Bad peptide. P63103. TR-FRET 14-3-3zeta/Dy647-pBad peptide displacement, 1 h. inhibition, % at 21.7 µM. 0.71% of 220,000 active. AID 781;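 active = inhibition above about 70%, limit read from the data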;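 also: 0% = full 14-3-3 plus peptide FRET controls and 100% = background without 14-3-3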
Target sequence (P63103 whole entry, looked up): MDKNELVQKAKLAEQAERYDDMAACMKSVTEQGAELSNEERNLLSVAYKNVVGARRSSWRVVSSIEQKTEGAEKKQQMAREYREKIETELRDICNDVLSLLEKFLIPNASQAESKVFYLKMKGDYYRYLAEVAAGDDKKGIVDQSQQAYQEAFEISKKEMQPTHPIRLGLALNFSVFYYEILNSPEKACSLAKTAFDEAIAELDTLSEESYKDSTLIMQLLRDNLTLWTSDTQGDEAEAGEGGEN
bovine MsrA act: activates bovine MsrA enzyme. purified bovine MsrA, absorbance read-out. 0.3% of 360,000 active. activation, % at 10.6 µM; in the data active = activation above about 7.5%;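 also: 0% = vehicle and 100% = reference activator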
MsrA conf: confirmation of bovine MsrA inhibitors; purified bovine MsrA, absorbance read-out; 41% of 2,300 active; inhibition, % at 15.5 µM; AID 651822; shares compounds with MsrA inh;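 also: coupled to thioredoxin reductase with NADPH and selenocystamine and DMSO as substrate; 0% = vehicle only and 100% = full effect of reference inhibitor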
Starred values were filed as active, the others as inactive; . = no result shown. Rule as the data show it, unless noted: active = inhibition above about 4.5%; inactive = the rest.

SMILES	MsrA inh	p-CIP stab down	14-3-3 Bad inh	bovine MsrA act	MsrA conf
CC1(C)CC(N2CCN(CCO)CC2)=CC(=S)N1	5.8*	10	-2	0	6.1*
C/C(=N\NC(=S)Nc1cccc(C)c1)c1cc2ccccc2o1	2	-2	-13	1	.
CC(O)(CS(=O)(=O)Cc1ccccc1)C(=O)Nc1ccc(C(F)(F)F)cc1 (stereo not drawn)	1	11	11	-4	.
O=C(O)c1cccc(NS(=O)(=O)c2ccc3nnn(O)c3c2)c1	0	7	56	-5	.
CCn1cc(/C=C(\NC(=O)c2ccc(OC)c(OC)c2)C(=O)NCCCO)c2ccccc21	5.8*	2	-1	-3	4
COc1cc(C2SCC(=O)N2Cc2ccccc2)ccc1O (stereo not drawn)	0	-6	.	-1	.
CCOC(=O)c1c(C)oc2c1C(=O)c1ccccc1C2=O	0	0	3	3	.
COC(=O)[C@]12C[C@H](CC(=O)N3CCSCC3)C(=O)N(Cc3ccccc3)C1=C[C@H](C(C)(C)C)O[C@@H]2C	1	.	.	.	.
COc1ccc(/C=N/Nc2nc(N)cc(Cl)n2)cc1OC	5.8*	-22	-13	-3	3
CCOC(=O)c1cnc(SC)nc1Sc1ccccc1Cl	8.2*	-17	.	-5	3
COc1ccc(/C=C(/NC(=O)c2ccccc2)c2nc3ccccc3[nH]2)cc1OC	6.5*	-18	-6	-7	4
COc1cc(OC)c2c(-c3cccc(-c4cccc(C)c4)c3)cc(=O)oc2c1	1	.	.	-4	.
N#C/C(=C\c1ccco1)C(=O)Nn1cnnc1	7.5*	-2	5	-11	5.7*
O=C(NCCc1c[nH]c2ccccc12)OCCSS(=O)(=O)O	12*	-7	-7	-20	4
COc1cc2c(cc1OC)CN(c1nc(-c3cccnc3)nc3ccccc13)CC2	2	2	3	-4	.
COc1ccc(NC(=O)CN(C)C(=O)/C=C/c2cn(-c3ccccc3)nc2-c2ccc(C)cc2)cc1	4.9*	.	.	-4	3
CCC(C(=O)Nc1cccnc1Cl)c1ccccc1 (stereo not drawn)	0	12	.	1	.
COc1cc(/C=N/Nc2ccc(S(N)(=O)=O)cc2)cc(OC)c1OC	5.6*	0	-13	-2	6.3*
O=C(CSc1ccc(-c2nc3ccccc3[nH]2)cn1)Nc1ccc(S(=O)(=O)N2CCCC2)cc1	3	-15	-13	-4	.
N#CC1=C(N)Oc2ccc3ccccc3c2C1c1cccnc1 (stereo not drawn)	6.6*	-3	-3	-1	3
Cc1cc(N/N=C/c2ccc(N(C)C)cc2)c2ccccc2n1	5.0*	-13	.	-4	1
CC1(C)CCCN(C(=O)c2coc(=O)c(Br)c2)C1	4.9*	-6	43	1	2
COCc1[nH]nc2c1C(c1ccccc1)N(Cc1ccccc1)C2=O (stereo not drawn)	0	.	.	.	.
CCN(CC)c1ccc(C=Nc2ccc(C#N)cc2)c(O)c1	7.6*	-19	-13	-14	5.6*
COc1cc(OC)c(OC)cc1/C=N/Nc1ncnc2c1[nH]c1ccccc12	0	-8	6	-4	.
SMILES	MsrA inh	p-CIP stab down	14-3-3 Bad inh	bovine MsrA act	MsrA conf
Cc1ccc2c(c1)N(C(=O)CCC(=O)NCCN1CCOCC1)CCO2	0	-20	.	-2	.
Cc1ccc(/C=N\Nc2nc3ccc(Cl)cc3[nH]2)o1	4.7*	-1	-4	0	4
Cc1ccc(S(=O)(=O)Nc2nc3c(s2)C(=O)CC(C)(C)C3)cc1	6.7*	-6	4	-12	3
Cc1cc(C)nc(NC(=O)c2cnc3sccn3c2=O)n1	5.5*	-18	15	-5	4.7*
CO[C@@H]1[C@H](O)CC[C@]2(O)CN(c3ccccc3)[C@](C)([C@H](O)CC=C(C)C)[C@@H]12	0	.	.	.	.
CC(=O)COc1c(-c2ccco2)oc2ccccc2c1=O	4.8*	-4	.	-5	4
COc1ccc(/C=C(/C#N)S(=O)(=O)c2ccc(C)cc2)cc1	0	-4	-3	-1	.
CCN=C1NC(c2ccc(F)cc2)C(C(=O)OC)=C(C)N1Cc1ccccc1C(F)(F)F (stereo not drawn)	-1	.	.	.	.
CCCNC1=C(N(C(C)=O)c2cccc(F)c2)C(=O)c2ccccc2C1=O	22*	-6	3	-9	5.0*
COc1ccc(C(=O)N/C(=C\c2cn(C)c3ccccc23)C(=O)NCCCN2CCOCC2)cc1OC	5.7*	4	.	-5	4
CCCc1nnc(NC(=O)CCC(=O)N2CCN(Cc3ccc(Cl)cc3)CC2)s1	0	-6	.	-2	.

Source: PubChem (several laboratories)
